Results from PubChem BioAssay (NCATS).
Inconclusive results are not listed. Active and inactive are the calls of the source. The call rests on the fitted dose curve; in most records, active means well fitted cell-killing curve with a large enough effect; inconclusive means small, poorly fitted or top-dose-only effect, or effect the other way; inactive means flat fitted curve, though single readings scatter.

How the values were obtained:
Experiment in all cases: Primary qHTS to identify gynecologic anti-cancer compounds using libraries of approved drugs and bioactive compounds (AID 1345084); further: nearly all actives have a fitted effect of over 55% in size
C33A = conditions: Gynecologic cancer cell panel viability, ATPlite luminescence, 48 h; series mostly up to 57.5 µM
How it was run: (§1)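 Luminescence from the ATPlite ATP-monitoring reagent indicates viable cell number; lower signal means cytotoxicity. Cells received compound 16 h after seeding and were exposed for 48 h across five concentrations.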

CAOV3 = conditions: Gynecologic cancer cell panel viability, ATPlite luminescence, 48 h; series mostly up to 57.5 µM
How it was run: as §1

CASKI = conditions: Gynecologic cancer cell panel viability, ATPlite luminescence, 48 h; series mostly up to 57.5 µM
How it was run: as §1

Es-2 = conditions: Gynecologic cancer cell panel viability, ATPlite luminescence, 48 h; series mostly up to 57.5 µM
How it was run: as §1

HeLa = conditions: Gynecologic cancer cell panel viability, ATPlite luminescence, 48 h; series mostly up to 57.5 µM
How it was run: as §1

Hek293T = conditions: Gynecologic cancer cell panel viability, ATPlite luminescence, 48 h, control line for the selectivity index; series mostly up to 57.5 µM
How it was run: as §1

JEG-3 = conditions: Gynecologic cancer cell panel viability, ATPlite luminescence, 48 h; series mostly up to 57.5 µM
How it was run: as §1

OV90 = conditions: Gynecologic cancer cell panel viability, ATPlite luminescence, 48 h; series mostly up to 57.5 µM
How it was run: as §1

PA-1 = conditions: Gynecologic cancer cell panel viability, ATPlite luminescence, 48 h; series mostly up to 57.5 µM
How it was run: as §1

SKOV3 = conditions: Gynecologic cancer cell panel viability, ATPlite luminescence, 48 h; series mostly up to 57.5 µM
How it was run: as §1

Tov-21-G = conditions: Gynecologic cancer cell panel viability, ATPlite luminescence, 48 h; series mostly up to 57.5 µM
How it was run: as §1

Tov112D = conditions: Gynecologic cancer cell panel viability, ATPlite luminescence, 48 h; series mostly up to 57.5 µM
How it was run: as §1
On the % scale 0 is the no-effect control and ±100 the full control effect.

C=C1CCC2C(C(C)(C)O)CCC2(C)CC(O)C(=C)CCC1O (stereo not drawn)
inactive: Potency (C33A) | Potency (CAOV3) | Potency (CASKI) | Potency (Es-2) | Potency (HeLa) | Potency (Hek293T) | Potency (JEG-3) | Potency (OV90) | Potency (PA-1) | Potency (SKOV3) | Potency (Tov-21-G) | Potency (Tov112D)

COC(=O)c1cc(OC)cc(OC)c1C(=O)c1c(OC)cc2c(c1O)C1CCCC(C)(O2)O1 (stereo not drawn)
inactive: Potency (C33A) | Potency (CAOV3) | Potency (CASKI) | Potency (Es-2) | Potency (HeLa) | Potency (Hek293T) | Potency (JEG-3) | Potency (OV90) | Potency (PA-1) | Potency (SKOV3) | Potency (Tov-21-G) | Potency (Tov112D)

CC(C)c1ccc(CO)cc1O[C@@H]1O[C@H](CO)[C@@H](O)[C@H](O)[C@H]1O
inactive: Potency (C33A) | Potency (CAOV3) | Potency (CASKI) | Potency (Es-2) | Potency (HeLa) | Potency (Hek293T) | Potency (JEG-3) | Potency (OV90) | Potency (PA-1) | Potency (SKOV3) | Potency (Tov-21-G) | Potency (Tov112D)

C/C1=C\C[C@]2(C)C(=O)C(O)=C([C@H](C)CO)[C@H]2C/C=C(\C)[C@@H](O)CC/C(C)=C/CC1
inactive: Potency (C33A) | Potency (CAOV3) | Potency (CASKI) | Potency (Es-2) | Potency (HeLa) | Potency (Hek293T) | Potency (JEG-3) | Potency (OV90) | Potency (PA-1) | Potency (SKOV3) | Potency (Tov-21-G) | Potency (Tov112D)

CC(=O)N[C@H]1[C@H](O[C@H]2CC[C@@]3(C)C(CC[C@]4(C)C3CC=C3[C@@H]5CC(C)(C)CC[C@]5(C(=O)OC5OCC(O)C(O)C5O)CC[C@]34C)C2(C)C)O[C@H](COC2OC(C)C(O)C(OC3OC(C)C(O)C(O)C3O)C2O)[C@@H](O)[C@@H]1O (stereo partly drawn)
inactive: activity change, negative = cytotoxicity (C33A) -0.0854% [at 11.6 µM] | activity change, negative = cytotoxicity (CAOV3) 0.431% [at 11.6 µM] | activity change, negative = cytotoxicity (CASKI) 5.69% [at 11.6 µM] | activity change, negative = cytotoxicity (Es-2) 4.54% [at 11.6 µM] | activity change, negative = cytotoxicity (HeLa) 1.75% [at 11.6 µM] | activity change, negative = cytotoxicity (Hek293T) 4.04% [at 11.6 µM] | activity change, negative = cytotoxicity (JEG-3) 1.81% [at 11.6 µM] | activity change, negative = cytotoxicity (OV90) 3.41% [at 11.6 µM] | activity change, negative = cytotoxicity (PA-1) 5.97% [at 11.6 µM] | activity change, negative = cytotoxicity (SKOV3) 2.42% [at 11.6 µM] | activity change, negative = cytotoxicity (Tov-21-G) 2.63% [at 11.6 µM] | activity change, negative = cytotoxicity (Tov112D) 7.32% [at 11.6 µM]

CC1(C)CC2C=C(C(=O)O)C3COC(=O)C(O)(CO)C23C1 (stereo not drawn)
inactive: Potency (C33A) | Potency (CAOV3) | Potency (CASKI) | Potency (Es-2) | Potency (HeLa) | Potency (Hek293T) | Potency (JEG-3) | Potency (OV90) | Potency (PA-1) | Potency (SKOV3) | Potency (Tov-21-G) | Potency (Tov112D)

C=CC(C)(C)c1[nH]c2ccccc2c1C[C@@H]1NC(=O)[C@H](Cc2c[nH]c3ccccc23)NC1=O
inactive: Potency (C33A) | Potency (CAOV3) | Potency (CASKI) | Potency (Es-2) | Potency (HeLa) | Potency (Hek293T) | Potency (JEG-3) | Potency (OV90) | Potency (PA-1) | Potency (SKOV3) | Potency (Tov-21-G) | Potency (Tov112D)

c1ccc(-c2ncc(CN3CCN(c4ncccn4)CC3)[nH]2)cc1
inactive: Potency (C33A) | Potency (CAOV3) | Potency (CASKI) | Potency (Es-2) | Potency (HeLa) | Potency (Hek293T) | Potency (JEG-3) | Potency (OV90) | Potency (PA-1) | Potency (SKOV3) | Potency (Tov-21-G) | Potency (Tov112D)

CCCC(=O)O[C@@H]1[C@@H]2[C@@H](OC(C)=O)[C@]3(C)C(=O)[C@H]4[C@@H](OC(C)=O)C(C)(C)C[C@H]4[C@]3(C)C(=O)[C@@]2(OC(C)=O)C[C@@H]1C
inactive: Potency (C33A) | Potency (CAOV3) | Potency (CASKI) | Potency (Es-2) | Potency (HeLa) | Potency (Hek293T) | Potency (JEG-3) | Potency (OV90) | Potency (PA-1) | Potency (SKOV3) | Potency (Tov-21-G) | Potency (Tov112D)
